Consider 6 compounds from PubChem BioAssay.

Experiment [1] is described as follows: polyglutamine-triggered caspase-3 activation inhibitors, cell-based (AID 1583). Conditions: polyglutamine-induced caspase-3 activation, cell assay; stronger effect = higher value;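 tested at 10 µM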.
Experiment [2] in a line: suppressors of polyQ aggregation in yeast, 75Q-TubU reporter (AID 1593). The conditions noted are these: Yeast 75Q polyglutamine aggregation reporter.
Experiment [3] in a line: rescue of polyQ-huntingtin neuronal dysfunction in worms, whole organism, C. elegans mechanosensory neurons, N-terminal huntingtin (AID 1599). The conditions noted are these: touch response, stronger effect = higher value.
Experiment [4] can be described thus: inhibitors of mitochondrial cytochrome c release, biochemical, purified mitochondria (AID 1603).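 Also: mouse liver mitochondria challenged with calcium chloride; signal normalized to the plate average as 100%.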 Conditions: stronger effect = lower value.
A short description of experiment [5]: inhibitors of polyQ protein aggregation (AID 1604). Conditions: polyglutamine-induced protein aggregation inhibition assay; stronger effect = higher value; tested at 2.5 µM.
A short description of experiment [6]: enhancers of glutamate uptake in motor neurons, MN-1 cell line (AID 1612).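 Also: tested at 1 µM final; 0% = mean of DMSO vehicle wells on each plate; positive means more glutamate uptake than control and negative means less.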 Conditions: MN-1 motor neuron cells, stronger effect = higher value.
Experiment [7] can be described thus: suppressors of polyglutamine aggregation in yeast, 75Q-TubH (AID 1616). Conditions: S. cerevisiae 75Q-TubH polyglutamine aggregation suppression; stronger effect = higher value.
Experiment [8] can be described thus: liver-stage malaria parasite growth inhibition, primary screen, cell-based, HepG2, luciferase luminescence, HepG2 viability (AID 624349; in the data active = parasite load remaining mostly below about 12%, no sharp cut-off; inactive = mostly above about 10%;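 also: 100% = mean of DMSO negative control wells on the same plate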). Conditions: P. berghei liver stage in HepG2, luciferase luminescence, concentration not given here; parasite load remaining: stronger effect = lower value; viability: measured here: HepG2 viability without parasites.
For experiment [9], the target named is 6-phosphogluconate dehydrogenase, decarboxylating (Homo sapiens) (UniProt P52209). The experiment is described as follows: 6PGD enzyme inhibitors, primary screen, biochemical, human, recombinant enzyme, NADPH absorbance (AID 1159550;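 active = at least 20% inhibition of 6-phosphogluconate dehydrogenase activity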). The conditions noted are these: recombinant 6PGD, NADPH absorbance 341 nm; at 10 µM; stronger effect = higher value.
Chain of 6-phosphogluconate dehydrogenase, decarboxylating (Homo sapiens) (P52209 whole entry, looked up): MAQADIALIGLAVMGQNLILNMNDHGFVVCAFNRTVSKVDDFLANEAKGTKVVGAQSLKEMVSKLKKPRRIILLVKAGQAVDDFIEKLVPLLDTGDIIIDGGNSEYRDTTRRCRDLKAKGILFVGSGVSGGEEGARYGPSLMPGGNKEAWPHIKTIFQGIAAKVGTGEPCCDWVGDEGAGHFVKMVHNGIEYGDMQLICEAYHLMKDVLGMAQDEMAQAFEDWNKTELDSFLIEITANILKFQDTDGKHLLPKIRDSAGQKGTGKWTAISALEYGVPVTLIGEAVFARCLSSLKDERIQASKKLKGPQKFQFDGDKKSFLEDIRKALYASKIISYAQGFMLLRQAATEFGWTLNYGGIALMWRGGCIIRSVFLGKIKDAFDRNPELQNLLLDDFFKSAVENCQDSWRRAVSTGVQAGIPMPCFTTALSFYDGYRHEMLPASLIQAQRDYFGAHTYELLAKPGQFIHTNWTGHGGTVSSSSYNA
In experiment [10] the test system is Aerobactin synthetase IucA (Klebsiella pneumoniae hvKP1). Nature of the experiment: Biochemical IucA enzyme inhibition primary screen of the Spectrum library (AID 1346200; call rule not given here;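 also: 100% = wells without compound and 0% = wells lacking enzyme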). The conditions noted are these: malachite green pyrophosphate, A620, at 8 µM, stronger effect = lower value.
The target of experiment [11] is Mitogen-activated protein kinase 7 (Homo sapiens) (UniProt Q13164). Nature of the experiment: ERK5 transactivation activators in reporter cells, primary screen, cell-based, HTS (AID 1508626).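 Also: luciferase driven by Gal4-ERK5 fusion binding five Gal4 sites before minimal TATA.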 Conditions: HeLa Gal4-ERK5 transactivation, 18 h, at 5 µM, stronger effect = higher value.
Chain of Mitogen-activated protein kinase 7 (Homo sapiens) (Q13164 whole entry, looked up, the tested form may be a part): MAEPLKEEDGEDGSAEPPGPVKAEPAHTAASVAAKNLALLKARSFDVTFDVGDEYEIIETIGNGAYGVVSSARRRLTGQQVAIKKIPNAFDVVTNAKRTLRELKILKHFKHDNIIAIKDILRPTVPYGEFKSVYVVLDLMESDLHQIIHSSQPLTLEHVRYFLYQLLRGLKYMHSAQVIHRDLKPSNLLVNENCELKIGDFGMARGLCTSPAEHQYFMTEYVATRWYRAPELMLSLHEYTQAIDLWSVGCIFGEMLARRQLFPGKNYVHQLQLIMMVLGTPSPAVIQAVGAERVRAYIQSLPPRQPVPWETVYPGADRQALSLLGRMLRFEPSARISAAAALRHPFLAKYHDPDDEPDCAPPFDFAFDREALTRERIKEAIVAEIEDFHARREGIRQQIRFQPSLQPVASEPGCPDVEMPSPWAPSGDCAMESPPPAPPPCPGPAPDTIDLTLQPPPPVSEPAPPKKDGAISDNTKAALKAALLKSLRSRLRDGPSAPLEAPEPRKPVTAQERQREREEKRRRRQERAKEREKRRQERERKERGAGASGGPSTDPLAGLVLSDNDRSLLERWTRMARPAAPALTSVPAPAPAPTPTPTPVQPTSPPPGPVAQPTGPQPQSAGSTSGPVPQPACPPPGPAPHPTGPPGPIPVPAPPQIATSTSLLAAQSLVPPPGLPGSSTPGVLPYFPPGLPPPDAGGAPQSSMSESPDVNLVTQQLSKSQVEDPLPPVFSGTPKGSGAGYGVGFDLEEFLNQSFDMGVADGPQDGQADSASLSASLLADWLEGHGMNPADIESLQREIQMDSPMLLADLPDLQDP
The nature of experiment [12]: reducers of polyQ inclusions in PC12 cells, cell-based, NGF-treated PC12, GFPQ80 (AID 1614).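 Also: lower means fewer inclusions and 0 means no inclusions at all.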 Conditions: PC12 NGF-treated GFP-polyQ80 inclusion reduction.
Experiment [13] is described as follows: sensitizers of A549 cells to miR-34 induction, primary screen, imaging, A549 dox-inducible miR-34, nuclei and caspase counts (AID 1347080;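 active = compounds whose cell count with miR-34 switched on is under 0.7 times the count with it off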). The conditions noted are these: A549 miR-34 inducible, Hoechst nuclei count, 48 h.
A short description of experiment [14]: survival rescue of mitochondrial mutant cells in low glucose, primary screen, MELAS cybrids, Rieske KO mouse fibroblasts, CellTiter-Glo (AID 1508586;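 active = mean z-score across replicates of 1.96 or higher in either the MELAS or the Rieske mutant cell line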;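 also: z relative to plate mean and SD of compound and empty wells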). A general note: ATP-based viability assays read luminescence as a measure of living cells.
Experiment [15] is described as follows: growth inhibition of DIPG glioma cells, dose response, cell-based, SU-DIPG-XVII, MIPE5.0, CellTiter-Glo, qHTS (AID 1347060; cut-off not given, nearly all actives have AC50 up to about 26 µM). The conditions noted are these: SU-DIPG-XVII viability, CellTiter-Glo ATP luminescence.
The nature of experiment [16]: growth inhibition of DIPG glioma cells, dose response, cell-based, SU-DIPG-XIII, MIPE4.0, CellTiter-Glo, qHTS (AID 1347061; cut-off not given, nearly all actives have AC50 up to about 37 µM;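 also: cells exposed to compound for 48 hours before readout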). Conditions: SU-DIPG-XIII viability, CellTiter-Glo ATP luminescence.
A short description of experiment [17]: growth inhibition of DIPG glioma cells, dose response, cell-based, JHH-DIPG-1, MIPE4.0, CellTiter-Glo, qHTS (AID 1347062; cut-off not given, nearly all actives have AC50 up to about 27 µM). The conditions noted are these: JHH-DIPG-1 viability, CellTiter-Glo ATP luminescence.
Experiment [18] is described as follows: growth inhibition of DIPG glioma cells, dose response, cell-based, SU-DIPG-IV, MIPE4.0, CellTiter-Glo, qHTS (AID 1347063; cut-off not given, nearly all actives have AC50 up to about 30 µM;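 also: compound exposure lasted 48 hours before the viability readout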). The conditions noted are these: SU-DIPG-IV viability, CellTiter-Glo ATP luminescence.
Experiment [19] in a line: growth inhibition of DIPG glioma cells, dose response, cell-based, SU-DIPG-XIII, MIPE5.0, CellTiter-Glo, qHTS (AID 1347064; cut-off not given, nearly all actives have AC50 up to about 23 µM). Conditions: SU-DIPG-XIII viability, CellTiter-Glo ATP luminescence.
A short description of experiment [20]: viability loss in pontine glioma line – cell-based, SU-DIPG-XXV, MIPE5.0, CellTiter-Glo, qHTS, dose response (AID 1347065; cut-off not given, nearly all actives have AC50 up to about 26 µM;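 also: cells exposed to compound for 48 hours before ATP readout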). Conditions: CellTiter-Glo ATP luminescence.
Experiment [21] in a line: JHH-DIPG-1 glioma cell viability, MIPE5.0 library, CellTiter-Glo luminescence, qHTS (AID 1347067; cut-off not given, nearly all actives have AC50 up to about 26 µM;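 also: cells exposed to compound for 48 hours before readout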). Conditions: JHH-DIPG-1 glioma viability, CellTiter-Glo ATP luminescence.
The nature of experiment [22]: SU-DIPG-XXV glioma cell viability, MIPE5.0 library, qHTS (AID 1347068; cut-off not given, nearly all actives have IC50 up to about 30 µM). Background: qHTS replaces the single test concentration by a dilution series.
Experiment [23] can be described thus: modifiers of HSF1 nuclear foci, imaging, Selleck Cancer Library (AID 1347162; in the data active = plate-normalised HSF1 focus index below about 0.46). The conditions noted are these: human cells, at 10 µM; SSMD: measured here: HSF1 foci SSMD mean; cell count: measured here: cell number; plate-normalised HSF1 focus index: stronger effect = lower value.
For experiment [24], the target named is NAD(+) hydrolase SARM1 (Homo sapiens) (UniProt Q6SZW1). Nature of the experiment: SARM1 TIR NADase inhibitors, cell lysate, NAD-Glo luminescence (AID 1508614;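 active = compound whose remaining NAD level is above about 45 nM, limit read from the data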;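 also: higher remaining NAD means stronger inhibition of SARM1 NADase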). Conditions: SAM-TIR HEK293T lysate NADase, at 1 µM, stronger effect = higher value.
Chain of NAD(+) hydrolase SARM1 (Homo sapiens) (Q6SZW1 whole entry, looked up): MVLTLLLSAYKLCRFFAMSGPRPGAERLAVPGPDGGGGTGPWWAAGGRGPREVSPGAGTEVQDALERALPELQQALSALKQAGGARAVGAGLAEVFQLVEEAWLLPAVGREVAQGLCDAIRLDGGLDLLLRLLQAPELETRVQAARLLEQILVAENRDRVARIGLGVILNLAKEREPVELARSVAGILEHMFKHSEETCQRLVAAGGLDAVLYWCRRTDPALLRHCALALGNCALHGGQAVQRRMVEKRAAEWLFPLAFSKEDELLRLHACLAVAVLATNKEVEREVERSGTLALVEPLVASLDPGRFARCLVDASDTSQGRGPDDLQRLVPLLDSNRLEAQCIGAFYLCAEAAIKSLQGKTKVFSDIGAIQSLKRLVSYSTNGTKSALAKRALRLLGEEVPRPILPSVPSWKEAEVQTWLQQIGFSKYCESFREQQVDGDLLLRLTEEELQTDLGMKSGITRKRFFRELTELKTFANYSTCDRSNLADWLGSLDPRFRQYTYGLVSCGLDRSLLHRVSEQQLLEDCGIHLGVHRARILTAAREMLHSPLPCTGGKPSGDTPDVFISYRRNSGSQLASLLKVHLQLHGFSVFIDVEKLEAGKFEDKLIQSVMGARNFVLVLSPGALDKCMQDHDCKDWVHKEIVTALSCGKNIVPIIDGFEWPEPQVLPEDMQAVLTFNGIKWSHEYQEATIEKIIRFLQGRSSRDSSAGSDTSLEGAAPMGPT
Experiment [25] is described as follows: viability rescue of complex I mutant cybrids, primary screen, cell-based, galactose medium, ATP luminescence (AID 1645843;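 active = z-score of at least 1.8 in each of two replicates, scored against plate mean and spread of sample wells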;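 also: positive z means more ATP and so rescue of galactose-driven cybrid death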). The conditions noted are these: complex I mutant cybrid cells, 72 h, stronger effect = higher value.
[26] abbreviates: measured here: relative caspase fold change +Dox/-Dox.
[27] abbreviates: measured here: total cells with miR-34 induction, stronger effect = lower value.
The mark [28] stands for this setting: measured here: total cells without miR-34 induction.
Setting [29] is: MELAS cybrid survival, CellTiter-Glo 48 h, stronger effect = higher value.
The mark [30] stands for this setting: Rieske KO mouse fibroblast survival, CellTiter-Glo 72 h.

“And” between values parts separate entries of the source, which are not always exact repeats. Identical values can stand only once. Inconclusive results are not listed. For some of these results: Entries with a potency or affinity are not part of this list. The source made the active and inactive calls.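 The calls were made as follows, unless noted: active = luciferase signal above three times the same-plate solvent-only control wells; inactive = the rest.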

On to `CC[C@@]1(O)C[C@H](O[C@H]2C[C@H](N(C)C)[C@H](O)[C@H](C)O2)c2c(cc3c(c2O)C(=O)c2c(O)cccc2C3=O)[C@H]1C(=O)OC`, for which the inhibition (as a rule, the drop in the measured response relative to a control, in per cent) in experiment [1] is 61.1%. Further, in experiment [2], the score was 0.65. Further, the rescue above control in experiment [3] turned out to be 1.11. In experiment [4], the cytochrome c release ratio is 3.13. Further, in experiment [5], the inhibition of aggregation was determined as 90.8%. Moreover, the glutamate uptake change in experiment [6] was -25.9%. The compound also gave an aggregation suppression score in experiment [7] of 0.115. Moreover, in experiment [8], the parasite load remaining was 0.915% (inactive) and the viability (in general, a read-out of living cells in per cent, often relative to untreated cells) was determined as 15.1%. The inhibition in [9] is -8.44% (inactive). Moreover, in experiment [10], the activity remaining is 107% (inactive). The luciferase signal in experiment [11] was 5360 AU (active).

As to `CCCC(C)C1(CC)C(=O)NC(=O)NC1=O` (stereo not given), the results for the inhibition in experiment [1] and in experiment [9] were 8.8% and -1.31% (inactive), respectively. For the same compound, the score in [2] came to 1.08. The compound also registered a rescue above control in [3] of -0.14. Also, the cytochrome c release ratio in experiment [4] was 0.79. In addition, the inhibition of aggregation in experiment [5] is -14.3%. In experiment [6], the glutamate uptake change amounted to 8.51%. In [12], the inclusion score worked out at 2. Besides, in experiment [7], the aggregation suppression score came out at 0.96. Moreover, the parasite load remaining in experiment [8] was 22.1% (inactive). Moreover, in [8], the viability is 103%. Besides, the activity remaining in experiment [10] is 95.4% (inactive). Also, the figures for the fold change in experiment [13] (stronger effect = lower value) and in experiment [13] (setting [26]) were 0.918 (inactive) and 2.52, respectively. Also, the cell count in experiment [13] (setting [27]) was determined as 11200; in experiment [13] (setting [28]) it was 12200. The z-score was 0.13 (inactive) in [14] (setting [29]) and -0.121 in experiment [14] (setting [30]). For the same compound, the luciferase signal in experiment [11] was 60 AU (inactive).

Consider `CCCN(CCC)c1c([N+](=O)[O-])cc(C(F)(F)F)cc1[N+](=O)[O-]`, for which, in experiment [9], the inhibition is -18.5% (inactive). In addition, the activity remaining in [10] was 95.7% (inactive). For the same compound, the luciferase signal in experiment [11] is 72 AU (inactive).

Take `N#Cc1c(Cl)cccc1Cl`: in experiment [9], the inhibition was -5.35% (inactive). For the same compound, in [10], the activity remaining is 93.8% (inactive). Also, the luciferase signal in experiment [11] was 52 AU (inactive).

Take `C[C@]12CCC(=O)C(O)=C1CC[C@@H]1[C@@H]2CC[C@]2(C)C(=O)CC[C@@H]12`: the parasite load remaining in experiment [8] is 20.3% (inactive). Besides, the viability in experiment [8] was found to be 80.5%. The inhibition in [9] is -18.3% (inactive). For the same compound, the call in experiment [15], in experiment [16], in experiment [17], in experiment [18], in experiment [19] and in experiment [20] was inactive. Moreover, the compound was called inactive in [21] and in experiment [22]. Further, the fold change was 0.801 (inactive) in experiment [13] (stronger effect = lower value) and 1.62 in [13] (setting [26]). In addition, the cell count came out at 8120 in experiment [13] (setting [27]), 10100 in experiment [13] (setting [28]) and 6710 in experiment [23]. Further, the SSMD in experiment [23] is 1.39. The plate-normalised HSF1 focus index in experiment [23] was 1.07 (inactive). Also, the z-score was 1.07 (inactive) and 0.415 (inactive) in experiment [14] (setting [29]); -0.144 and -0.532 in experiment [14] (setting [30]); 0.27 (inactive) in experiment [25]. For the same compound, the remaining NAD in [24] was 10 nM (inactive). Besides, the luciferase signal in experiment [11] was 48 AU (inactive).

Take `CCC(N)C(O)c1ccc(O)c(O)c1` (stereo not given): in experiment [8], the parasite load remaining was 130% (inactive) and 71.4% (inactive). Besides, the viability in [8] was 87.2% and 104%. Moreover, in experiment [9], the inhibition is -10.4% (inactive). In addition, the activity remaining in [10] is 121% (inactive). In addition, the fold change in experiment [13] (stronger effect = lower value, cell number ratio, induced over uninduced) was 0.787 (inactive); in experiment [13] (setting [26]), 5.47. In addition, the values for the cell count in [13] (setting [27]) and in [13] (setting [28]) were 7560 and 9610, respectively. In experiment [24], the remaining NAD is 10 nM (inactive). Further, the luciferase signal in [11] is 76 AU (inactive).
